According to PubChem BioAssay (NCI):
About 83,000 compounds went through this panel and 20% of them were active in at least one assay; those are over-represented in the sample as a whole.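 A percent growth of 40 corresponds to 60% growth inhibition; 0 means no net growth; -100 means all cells died. Active threshold: below 10.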 Calls of active or inactive are those of the source.

test system: COLO 205 colon; assay: NCI-60 one-dose screen, 48 h (100 = growth as untreated, 0 = no growth, -100 = all killed); details: 10 µM unless noted

Row | Compound | growth
1 | N#CC1=C(N)Oc2c(c(N)nn2-c2ccccc2)C1c1ccc(Cl)cc1Cl (stereo not drawn) | 120% (inactive)
2 | C=C(C)[C@@H]1CC[C@]2(C=O)CC[C@]3(C)[C@H](CC[C@@H]4[C@@]5(C)C/C(=C/c6cccnc6)C(=O)C(C)(C)[C@@H]5CC[C@]43C)[C@@H]12 | 95.5% (inactive)
3 | C=C(C)[C@@H]1CC[C@]2(C(=O)N3CCN(CC)CC3)CC[C@]3(C)[C@H](CC[C@@H]4[C@@](C)(CCC(=O)N5CCN(CC)CC5)[C@H](C(=C)C)CC[C@]43C)[C@@H]12 | 61.1% (inactive)
4 | CCN1CCN(C(=O)[C@]23CCC(C)(C)C[C@H]2C2=CC[C@@H]4[C@@]5(C)CC/C(=N/O)C(C)(C)[C@@H]5CC[C@@]4(C)[C@]2(C)CC3)CC1 | 87.9% (inactive)
5 | N#CC1=C(N)Oc2c(sc3c(F)cccc23)C1c1ccc(Cl)cc1 (stereo not drawn) | 38.4% (inactive)
6 | O=C1c2cccc3cccc(c23)C(=O)N1CC#Cc1ccc2c3c(cccc13)C(=O)N(CCN1CCNCC1)C2=O | 93.5% (inactive)
7 | C=C(C)[C@@H]1CC[C@]2(/C=N/Nc3ccncc3)CC[C@]3(C)[C@H](CC[C@@H]4[C@@]5(C)CCCNC(C)(C)[C@@H]5CC[C@]43C)[C@@H]12 | 42.2% (inactive)
8 | Cc1ccnc2c(OCc3ccccc3)cccc12 | 113% (inactive)
9 | C=CC(=O)N[C@H](Cc1ccc(-c2cc(Cl)cc(Cl)c2)cc1)[C@H](O)[C@@H](O)C(=O)O | 91.9% (inactive)
10 | C=COCCCCCCCCCCCCCCCCCC | 104% (inactive)
11 | COc1cc2ncnc(Nc3ccc(Oc4ccnc(C)c4)c(C)c3)c2cc1NC(=O)CC1CCSS1 (stereo not drawn) | -81.1% (active)
12 | CN1CCN(c2nc(-c3csc(-c4cccs4)n3)cc3ccccc23)CC1 | -51.1% (active)
13 | O=C(O[C@@H]1Cc2c(O)cc(O)cc2O[C@@H]1c1cc(O)c(O)c(O)c1)c1cc(O)c2c(c1)OCO2 | 104% (inactive)
14 | C/C(Cc1ccc(Cl)cc1)=C(/c1ccc(Cl)cc1)c1ccc(OCCN2CCCC2)cc1 | 61.6% (inactive)
15 | Cc1cc(N(CCCNc2ccnc3cc(Cl)ccc23)Cc2ccco2)nc(N2CCOCC2)n1 | 56.7% (inactive)
16 | Cc1ccccc1-c1nc(C(Cl)Cl)nc2cc(-c3ccccc3)nn12 | 41.7% (inactive)
17 | O=C1/C(=C\C(Cl)=C/c2ccc([N+](=O)[O-])cc2)SC(=S)N1CCc1ccc(O)cc1 | -43.8% (active)
18 | Brc1ccc2c(c1)c(-c1nc(-c3c[nH]c4ncccc34)cs1)cn2CCCN1CCCCC1 | -77.4% (active)
19 | Cn1c(/C(C#N)=C/c2ccc3ccccc3c2)cc2ccccc21 | 2.87% (active)

Row | Compound | growth
20 | CN(CSc1ccc(Cl)cc1)c1ccc(CSc2ccc(Cl)cc2)cc1 | 41% (inactive)
21 | CCNCCCn1c2c(c3ccc([N+](=O)[O-])cc3c1=O)C(=O)c1cc(OC)cnc1-2 | -30.9% (active)
22 | CC1(C)NC2=C(C(Nc3cccnc3)N1)C(c1ccc([N+](=O)[O-])cc1)C(C(=O)c1ccc(N=[N+]=[N-])cc1)O2 (stereo not drawn) | 109% (inactive)
23 | COc1ccc(C2C(C#N)=C(N)Oc3c2sc2c(F)cccc32)cc1 (stereo not drawn) | 5.98% (active)
24 | COc1cc(-c2cc3ncccc3c3[nH]c(=O)c4cccnc4c23)cc(OC)c1OC | -18.6% (active)
25 | CCCCC/C(=C\c1ccccc1)C1OC(C)C(C)O1 (stereo not drawn) | 106% (inactive)
26 | COc1ccc2c(c1)c(-c1nc(-c3c[nH]c4ncccc34)cs1)cn2CCNC(=O)OC(C)(C)C | 84.6% (inactive)
27 | COc1cc(/C=C/c2cc(/C=C/c3ccc(O)c(OC)c3)n(-c3ccccc3)c(=O)n2)ccc1O | 71.3% (inactive)
28 | CCN1CCN(C(=O)[C@]23CC[C@@H](C)[C@H](C)[C@H]2C2=CC[C@@H]4[C@@]5(C)C/C(=C/c6cccc(OC)c6OC)C(=O)C(C)(C)[C@@H]5CC[C@@]4(C)[C@]2(C)CC3)CC1 | 32.2% (inactive)
29 | COc1cc2c(cc1-c1c(C)noc1C)ncc1nc(C3CCCCC3)n([C@@H](C)COC(F)F)c12 | 9.21% (active)
30 | CC(=O)OC[C@]12CC[C@@H](/C(C)=N/O)[C@@H]1[C@H]1CC[C@@H]3[C@@]4(C)CCCNC(C)(C)[C@@H]4CC[C@@]3(C)[C@]1(C)CC2 | 75.8% (inactive)
31 | Brc1cnc2[nH]cc(-c3nnc(-c4ccccc4)o3)c2c1 | 82.9% (inactive)
32 | COc1ccc2[nH]c(-c3ccc(Cl)cc3)cc(=O)c2c1 | 105% (inactive)
33 | CCN1CCN(C(=O)[C@]23CCC(C)(C)C[C@@H]2C2=CC[C@@H]4[C@@]5(C)C/C(=C/c6ccncc6)C(=O)C(C)(C)[C@@H]5CC[C@@]4(C)[C@]2(C)CC3)CC1 | -15.3% (active)
34 | COc1ccc(/C=C(\C#N)c2cc3ccccc3n2S(C)(=O)=O)cc1 | 111% (inactive)
35 | Cc1ccc(S(=O)(=O)Nc2ccc(-c3cc(-c4cccc(F)c4)c(C#N)c(=O)[nH]3)cc2)cc1 | 115% (inactive)
36 | N#CC1=C(N)Oc2c(c(N)nn2-c2ccccc2)C1c1ccc(Cl)cc1 (stereo not drawn) | 106% (inactive)
37 | C=C(C)[C@@H]1CC[C@]2(CN)CC[C@]3(C)[C@H](CC[C@@H]4[C@@]5(C)CCC(=O)NC(C)(C)[C@@H]5CC[C@]43C)[C@@H]12 | 75.9% (inactive)
38 | CC1(C)[C@@H](O)CC[C@]2(C)[C@H]3CC[C@@H]4[C@H]5[C@H](C(=O)/C=C/c6ccc(C(F)(F)F)cc6)CC[C@]5(CO)CC[C@@]4(C)[C@]3(C)CC[C@@H]12 | 73.8% (inactive)
